Reference: PubChem BioAssay (NCATS)
Values without a mark were called inactive. Results filed as inconclusive are left out. Entries that show only a call come without a potency. Active and inactive are the calls of the source. Unless noted, calls come from the whole dose curve; as a rule, active = well fitted curve in the direction sought with a large enough effect; inconclusive = small, poorly fitted or top-dose-only effect, or another doubt; inactive = no such curve, though single readings can be large; an effect the other way counts as inactive or inconclusive.

Key:
[1] = molecular target: Atrial natriuretic peptide receptor 2 (Homo sapiens) (UniProt P20594); assay: Natriuretic polypeptide receptor (hNpr2) antagonism - Pilot subtype selectivity assay (AID 1347050; calls by dose curve; note: potency is the fitted concentration of half-maximal effect)
Chain of Atrial natriuretic peptide receptor 2 (Homo sapiens) (P20594 whole entry, looked up): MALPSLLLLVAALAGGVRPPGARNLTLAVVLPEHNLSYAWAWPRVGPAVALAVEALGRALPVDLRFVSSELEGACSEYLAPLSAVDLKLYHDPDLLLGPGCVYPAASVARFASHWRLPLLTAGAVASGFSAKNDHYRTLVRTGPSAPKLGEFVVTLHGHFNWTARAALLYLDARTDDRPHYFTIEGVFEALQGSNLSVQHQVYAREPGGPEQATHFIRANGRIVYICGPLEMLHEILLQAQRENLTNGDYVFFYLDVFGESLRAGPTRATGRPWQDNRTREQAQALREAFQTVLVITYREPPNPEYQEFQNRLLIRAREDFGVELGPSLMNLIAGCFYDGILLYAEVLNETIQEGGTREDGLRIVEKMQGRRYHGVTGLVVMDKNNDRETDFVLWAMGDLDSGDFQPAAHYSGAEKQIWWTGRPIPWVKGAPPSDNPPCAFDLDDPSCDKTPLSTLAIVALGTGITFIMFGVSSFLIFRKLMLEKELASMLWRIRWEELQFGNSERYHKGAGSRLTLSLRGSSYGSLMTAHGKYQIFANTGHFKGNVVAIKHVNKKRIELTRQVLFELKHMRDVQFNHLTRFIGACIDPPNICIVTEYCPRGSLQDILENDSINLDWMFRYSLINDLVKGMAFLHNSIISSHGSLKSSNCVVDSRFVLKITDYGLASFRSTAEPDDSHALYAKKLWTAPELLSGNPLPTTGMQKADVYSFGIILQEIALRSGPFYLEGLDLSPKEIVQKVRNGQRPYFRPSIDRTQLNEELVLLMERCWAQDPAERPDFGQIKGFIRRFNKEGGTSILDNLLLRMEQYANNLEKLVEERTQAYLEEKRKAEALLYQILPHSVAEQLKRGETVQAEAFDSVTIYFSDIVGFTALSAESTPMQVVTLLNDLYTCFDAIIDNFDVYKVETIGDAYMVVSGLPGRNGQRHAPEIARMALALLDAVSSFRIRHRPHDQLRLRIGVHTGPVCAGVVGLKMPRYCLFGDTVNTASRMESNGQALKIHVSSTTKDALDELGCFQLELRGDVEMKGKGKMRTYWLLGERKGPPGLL
Outline: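 Pilot selectivity screen against hNpr2: HEK293 cGMP-sensor cells are treated with LOPAC1280 compounds, then with hNppC peptide at 1 nM final. The cGMP-driven luminescence change over 20 min at room temperature is the read-out.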

[2] = NS1 protein of Zika virus - qHTS assay to identify small molecule inhibitors in human HEK 293 cells (AID 1347053); note: series mostly up to about 46 µM; nearly all actives have a fitted effect of over 55% in size
Outline: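 Inhibition of NS1 expression was scored in HEK 293 cells given compound 1 h ahead of MR766 virus (MOI = 0.5). Following 24 h at 37 C, two anti-NS1 antibodies generated a TR-FRET signal, scaled between uninfected and infected controls.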

[3] = molecular target: T1, Tyrosine-protein phosphatase non-receptor type substrate 1 (Homo sapiens) + Leukocyte surface antigen CD47 (Homo sapiens) (UniProt P78324+Q08722); assay: CD47-SIRPalpha protein protein interaction - LANCE assay qHTS validation (AID 1347057; active = well fitted curve in the direction sought with a large enough effect in the signal ratio, with a control signal flat, not every such curve was filed as active; the % refers to the signal ratio; note: series mostly up to about 38 µM)
T1 sequence (P78324 whole entry, looked up): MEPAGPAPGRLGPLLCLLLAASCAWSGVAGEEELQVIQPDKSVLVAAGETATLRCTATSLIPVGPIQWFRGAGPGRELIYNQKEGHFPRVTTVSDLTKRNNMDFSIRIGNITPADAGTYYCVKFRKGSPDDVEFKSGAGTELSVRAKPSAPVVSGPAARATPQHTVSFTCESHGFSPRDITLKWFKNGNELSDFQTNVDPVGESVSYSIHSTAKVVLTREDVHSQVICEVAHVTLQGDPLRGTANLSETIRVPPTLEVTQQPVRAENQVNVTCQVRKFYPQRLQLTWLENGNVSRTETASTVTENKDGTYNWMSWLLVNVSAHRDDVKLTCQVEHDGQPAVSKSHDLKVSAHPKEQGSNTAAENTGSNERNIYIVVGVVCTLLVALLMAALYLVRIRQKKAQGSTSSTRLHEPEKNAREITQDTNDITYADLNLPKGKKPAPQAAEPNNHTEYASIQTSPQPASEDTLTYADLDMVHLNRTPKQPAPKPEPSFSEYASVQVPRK
T1 sequence (Q08722 whole entry, looked up): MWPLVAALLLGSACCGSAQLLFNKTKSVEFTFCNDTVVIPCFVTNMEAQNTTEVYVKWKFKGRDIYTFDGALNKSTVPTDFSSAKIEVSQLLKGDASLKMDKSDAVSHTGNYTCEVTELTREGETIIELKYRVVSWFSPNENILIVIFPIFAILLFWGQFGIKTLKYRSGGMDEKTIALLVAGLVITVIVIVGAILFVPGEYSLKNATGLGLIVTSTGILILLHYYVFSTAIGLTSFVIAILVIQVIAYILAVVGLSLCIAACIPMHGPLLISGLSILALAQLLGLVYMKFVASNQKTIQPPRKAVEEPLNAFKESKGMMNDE
Outline: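 First, His-tagged CD47 and Eu-labelled anti-His antibody met the compound for 30 min; next, site-specifically biotinylated SIRPalpha was added for 30 min; finally streptavidin-APC was added before reading the TR-FRET ratio.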

[4] = molecular target: T1, Tyrosine-protein phosphatase non-receptor type substrate 1 (Homo sapiens) + Leukocyte surface antigen CD47 (Homo sapiens); assay: CD47-SIRPalpha protein protein interaction - HTRF assay qHTS validation (AID 1347058; active = well fitted curve in the direction sought with a large enough effect in the signal ratio, not every such curve was filed as active; the % refers to the signal ratio;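 note: recombinant soluble extracellular CD47 with His tag and biotinylated SIRPalpha domains; series mostly up to about 38 µM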)
Outline: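 TR-FRET read (Ch1/Ch2 ratio) of soluble extracellular CD47 and Avi-biotinylated SIRPalpha domains in PBS pH 7.4 with 0.05% IGEPAL; 7-point compound titration. Sequential 30 min room-temperature steps; non-biotinylated SIRPalpha as control inhibitor.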

[5] = molecular target: T1, Tyrosine-protein phosphatase non-receptor type substrate 1 (Homo sapiens) + Leukocyte surface antigen CD47 (Homo sapiens); assay: CD47-SIRPalpha protein protein interaction - Alpha assay qHTS validation (AID 1347059);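 note: bead proximity luminescence from CD47 binding SIRPalpha after compound preincubation with SIRPalpha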
Outline: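 Binding is measured by AlphaScreen proximity: Ni-NTA acceptor beads capture His-CD47, streptavidin donor beads capture biotin-SIRPalpha. Each of three additions (SIRPalpha with compound, CD47, beads) incubates 30 min at room temperature protected from light.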

[6] = molecular target: Parathyroid hormone/parathyroid hormone-related peptide receptor (Homo sapiens) (UniProt Q03431); assay: qHTS for PTHR1 Agonists: Optimization Screen against the NCGC LOPAC library (AID 1347079);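 note: GloSensor cAMP luminescence in HEK-293 GP2 cells expressing human PTHR1 with IBMX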
Chain of Parathyroid hormone/parathyroid hormone-related peptide receptor (Homo sapiens) (Q03431 whole entry, looked up): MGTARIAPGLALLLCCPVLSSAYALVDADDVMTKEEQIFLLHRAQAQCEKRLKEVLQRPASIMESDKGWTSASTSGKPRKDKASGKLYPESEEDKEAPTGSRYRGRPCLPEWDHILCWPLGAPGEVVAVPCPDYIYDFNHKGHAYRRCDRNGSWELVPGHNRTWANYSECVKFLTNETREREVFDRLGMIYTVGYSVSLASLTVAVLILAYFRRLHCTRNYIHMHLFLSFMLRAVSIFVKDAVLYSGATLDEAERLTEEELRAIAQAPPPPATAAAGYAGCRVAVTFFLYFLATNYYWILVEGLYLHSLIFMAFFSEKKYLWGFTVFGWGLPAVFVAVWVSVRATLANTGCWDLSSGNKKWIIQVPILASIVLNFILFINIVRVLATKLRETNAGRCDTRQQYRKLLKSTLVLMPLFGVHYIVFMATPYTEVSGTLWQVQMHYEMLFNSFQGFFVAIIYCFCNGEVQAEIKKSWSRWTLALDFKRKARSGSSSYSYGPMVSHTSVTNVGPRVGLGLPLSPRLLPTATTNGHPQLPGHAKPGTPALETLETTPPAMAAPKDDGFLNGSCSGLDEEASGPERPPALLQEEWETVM
Outline: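 Compounds were tested across a qHTS titration. PTHR1-expressing GP2 cells report cAMP rises via GloSensor luminescence after 1 hr compound exposure at 37C with IBMX present.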

[7] = qHTS of pediatric cancer cell lines to identify multiple opportunities for drug repurposing: Primary screen for TC32 cells (AID 1347089); note: nearly all actives have a fitted effect of over 60% in size
Outline: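 A viability screen of TC32 cells was run over 48 h, with primary MIPE doses spanning 0.78 nM–46 µM and NPC doses 0.59 nM–46 µM. ATP luminescence (CellTiter-Glo) served as the read-out.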

[8] = qHTS of pediatric cancer cell lines to identify multiple opportunities for drug repurposing: Primary screen for DAOY cells (AID 1347090); note: series mostly up to about 46 µM; nearly all actives have a fitted effect of over 55% in size
Outline: (§1)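 Cell viability, CellTiter-Glo luminescence; 500-1,000 cells/well, 8- or 11-point titration, 48 h compound exposure at 37 degrees C, 5% CO2. Controls: DMSO neutral, bortezomib 2.3 µM final as positive.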

[9] = qHTS of pediatric cancer cell lines to identify multiple opportunities for drug repurposing: Primary screen for SJ-GBM2 cells (AID 1347091)
Outline: as §1

[10] = qHTS of pediatric cancer cell lines to identify multiple opportunities for drug repurposing: Primary screen for A673 cells (AID 1347092); note: nearly all actives have a fitted effect of over 45% in size
Outline: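 Titration-based qHTS on A673 cells: MIPE compounds spanned 11 points (0.78 nM to 46 µM final), NPC compounds 8 points (0.59 nM to 46 µM final). Viability after 48 h was measured by ATP luminescence.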

Row | Structure (SMILES) | Potency [1] | outcome [2] | outcome [3] | outcome [4] | Potency [5] | outcome [6] | Potency [7] | Potency [8] | Potency [9] | Potency [10] | activity change, negative = cytotoxic [7] | activity change, negative = cytotoxic [8] | activity change, negative = cytotoxic [9] | activity change, negative = cytotoxic [10]
1 | NC(N)=NC(=O)Cc1c(Cl)cccc1Cl | inactive | inactive | inactive | inactive | inactive | inactive | inactive | inactive | inactive | inactive | – | – | – | –
2 | CC(C(=O)O)c1ccc(CC2CCCC2=O)cc1 (stereo unspecified) | inactive | inactive | inactive | inactive | inactive | inactive | inactive | inactive | inactive | inactive | – | – | – | –
3 | O=C(O)CN(CCOCCOCCN(CC(=O)O)CC(=O)O)CC(=O)O | inactive | inactive | inactive | inactive | inactive | inactive | – | – | – | – | 12.3% [at 0.594 µM] | 12.8% [at 0.597 µM] | 26.6% [at 0.597 µM] | 8.27% [at 0.597 µM]
4 | O=C(CCNNC(=O)c1ccncc1)NCc1ccccc1 | inactive | inactive | inactive | inactive | inactive | inactive | inactive | inactive | inactive | inactive | – | – | – | –
5 | CCN1CCC[C@H]1CNC(=O)c1c(O)c(Cl)cc(Cl)c1OC | inactive | inactive | inactive | inactive | inactive | inactive | inactive | inactive | inactive | inactive | – | – | – | –
6 | CCCN(CCC)C(=O)C(CCC(=O)O)NC(=O)c1ccccc1 (stereo unspecified) | inactive | inactive | inactive | inactive | inactive | inactive | inactive | inactive | inactive | inactive | – | – | – | –
7 | COCCCC/C(=N\OCCN)c1ccc(C(F)(F)F)cc1 | inactive | inactive | inactive | inactive | inactive | inactive | inactive | inactive | inactive | – | – | – | – | –
8 | CN(C)C/C=C(/c1ccc(Br)cc1)c1cccnc1 | inactive | inactive | inactive | inactive | inactive | inactive | inactive | inactive | inactive | inactive | – | – | – | –
9 | NC1=NCC2c3ccccc3Cc3ccccc3N12 (stereo unspecified) | inactive | inactive | inactive | inactive | inactive | inactive | inactive | inactive | inactive | inactive | – | – | – | –
10 | CCCOc1ccccc1-c1nc2n[nH]nc2c(=O)[nH]1 | inactive | inactive | inactive | inactive | inactive | inactive | inactive | inactive | inactive | inactive | – | – | – | –
11 | CCCC(C(=O)OCCN(CC)CC)(c1ccccc1)c1ccccc1 | 10.4 µM (active) | inactive | inactive | inactive | inactive | inactive | inactive | – | – | – | – | – | – | –
12 | C[N+](C)(C)CCCCCCCCCC[N+](C)(C)C | inactive | inactive | inactive | inactive | inactive | inactive | inactive | inactive | inactive | inactive | – | – | – | –
13 | Cc1nc2sccn2c(=O)c1CCN1CCC(=C(c2ccc(F)cc2)c2ccc(F)cc2)CC1 | inactive | inactive | inactive | inactive | inactive | inactive | inactive | inactive | – | – | – | – | – | –
14 | CCCCNc1ccc(C(=O)OCCN(C)C)cc1 | inactive | inactive | inactive | inactive | inactive | inactive | inactive | inactive | inactive | inactive | – | – | – | –
15 | O=C(O)CCCCCCCC(=O)O | inactive | inactive | inactive | inactive | inactive | inactive | inactive | inactive | inactive | inactive | – | – | – | –
16 | CC(C)(Oc1ccc(CCNC(=O)c2ccc(Cl)cc2)cc1)C(=O)O | inactive | inactive | inactive | inactive | inactive | inactive | inactive | inactive | inactive | inactive | – | – | – | –
17 | CN(C)CCN(Cc1cccs1)c1ccccn1 | inactive | inactive | inactive | inactive | inactive | inactive | inactive | inactive | inactive | inactive | – | – | – | –
18 | CC(=O)OCC1=C(C(=O)O)N2C(=O)[C@@H](NC(=O)Cc3cccs3)[C@H]2SC1 | inactive | inactive | inactive | inactive | inactive | inactive | inactive | inactive | inactive | inactive | – | – | – | –
19 | NC(N)=N/N=C/c1c(Cl)cccc1Cl | inactive | inactive | inactive | inactive | inactive | inactive | inactive | inactive | inactive | – | – | – | – | –
20 | COC(=O)[C@@H](N)Cc1ccc(O)c(O)c1 | inactive | inactive | inactive | inactive | inactive | inactive | inactive | inactive | inactive | inactive | – | – | – | –
21 | CCOC(=O)c1cnc2c(cnn2CC)c1NN=C(C)C | inactive | inactive | inactive | inactive | inactive | inactive | inactive | inactive | inactive | inactive | – | – | – | –
22 | C[C@@H](O)[C@H]1C(=O)N2C(C(=O)O)=C(SCCN=CN)C[C@H]12 | inactive | inactive | inactive | inactive | inactive | inactive | inactive | inactive | inactive | inactive | – | – | – | –
23 | Fc1ccc(C(c2ccc(F)cc2)N2CCN(C/C=C/c3ccccc3)CC2)cc1 | inactive | inactive | inactive | inactive | inactive | inactive | inactive | inactive | – | – | – | – | – | –
